# Test results published in PMC7862700, “An all-to-all approach to the identification of sequence-specific readers for epigenetic DNA modifications on cytosine”.
# Columns and labels:
# Experiment in all cases: DAPPL (digital affinity profiling via proximity ligation, sequencing); 10 mM Tris-HCl pH 7.5, 50 mM NaCl, 1 mM DTT, 4% glycerol, room temperature, 30 min; GST-TFs on glutathione beads, 16-mer random dsDNA library, 0.1% formaldehyde crosslink after washing; high values mean tight binding
# FLI1 = target: T1, FLI1 (Homo sapiens, UniProt Q01543 1-452); conditions: protein: recombinant; tags: N-terminal GST; dsDNA, one strand shown
# T1 sequence: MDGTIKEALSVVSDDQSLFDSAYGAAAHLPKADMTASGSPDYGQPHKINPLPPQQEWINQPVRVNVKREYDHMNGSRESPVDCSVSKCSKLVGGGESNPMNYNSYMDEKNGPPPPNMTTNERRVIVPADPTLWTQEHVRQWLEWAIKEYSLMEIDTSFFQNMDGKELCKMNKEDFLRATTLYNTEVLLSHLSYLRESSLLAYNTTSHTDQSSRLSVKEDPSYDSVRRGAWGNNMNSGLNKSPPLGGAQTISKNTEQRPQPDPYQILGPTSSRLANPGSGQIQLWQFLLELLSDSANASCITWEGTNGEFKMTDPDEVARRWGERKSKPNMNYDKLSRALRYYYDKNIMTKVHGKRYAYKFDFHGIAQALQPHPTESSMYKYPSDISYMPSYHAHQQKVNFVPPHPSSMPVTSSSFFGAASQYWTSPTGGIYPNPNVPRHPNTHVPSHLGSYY
# Outline: (§1)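 Human transcription factors were made in yeast as GST fusions, captured on glutathione beads and barcoded with DNA. With a tag-only sample included, the pool was incubated with 200 nmole of a random double-stranded 16-mer DNA library in Tris/NaCl/DTT/glycerol buffer at room temperature for 30 min, then crosslinked with 0.1% formaldehyde after washing, ligated by proximity, amplified and sequenced. For binding signal, each hexamer's read frequency for a factor is divided by its frequency for the tag-only sample.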
# ELK1 = target: T2, ELK1 (Homo sapiens, UniProt P19419 1-428); conditions: protein: recombinant; tags: N-terminal GST; dsDNA, one strand shown
# T2 sequence: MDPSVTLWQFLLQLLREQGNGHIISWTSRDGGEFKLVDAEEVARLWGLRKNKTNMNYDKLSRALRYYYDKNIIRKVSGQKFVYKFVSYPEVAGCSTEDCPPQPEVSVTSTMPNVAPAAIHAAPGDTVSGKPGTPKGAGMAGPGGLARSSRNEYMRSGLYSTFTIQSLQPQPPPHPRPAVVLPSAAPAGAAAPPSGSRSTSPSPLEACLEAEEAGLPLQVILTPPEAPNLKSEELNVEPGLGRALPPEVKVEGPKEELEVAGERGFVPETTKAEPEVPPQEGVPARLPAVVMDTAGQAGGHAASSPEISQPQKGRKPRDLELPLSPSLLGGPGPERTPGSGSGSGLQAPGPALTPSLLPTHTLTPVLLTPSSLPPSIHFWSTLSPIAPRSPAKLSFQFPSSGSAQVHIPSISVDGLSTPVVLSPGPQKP
# Outline: as §1
# GABPA = target: T3, GABPA (Homo sapiens, UniProt Q06546 1-454); conditions: protein: recombinant; tags: N-terminal GST; dsDNA, one strand shown
# T3 sequence: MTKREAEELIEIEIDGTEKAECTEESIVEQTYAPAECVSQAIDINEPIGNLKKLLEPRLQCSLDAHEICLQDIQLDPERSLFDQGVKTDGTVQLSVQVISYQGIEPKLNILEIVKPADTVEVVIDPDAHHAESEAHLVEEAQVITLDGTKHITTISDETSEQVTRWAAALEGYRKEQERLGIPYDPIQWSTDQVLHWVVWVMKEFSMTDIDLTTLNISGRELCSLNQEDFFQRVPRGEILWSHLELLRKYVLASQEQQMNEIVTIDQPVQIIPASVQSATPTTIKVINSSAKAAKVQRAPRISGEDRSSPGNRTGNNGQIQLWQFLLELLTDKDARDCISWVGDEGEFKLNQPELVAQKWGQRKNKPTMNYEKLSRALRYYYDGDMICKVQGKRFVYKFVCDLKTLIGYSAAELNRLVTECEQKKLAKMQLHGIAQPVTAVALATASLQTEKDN
# Outline: as §1
# ERG = target: T4, ERG (Homo sapiens, UniProt P11308 1-479); conditions: protein: recombinant; tags: N-terminal GST; dsDNA, one strand shown
# T4 sequence: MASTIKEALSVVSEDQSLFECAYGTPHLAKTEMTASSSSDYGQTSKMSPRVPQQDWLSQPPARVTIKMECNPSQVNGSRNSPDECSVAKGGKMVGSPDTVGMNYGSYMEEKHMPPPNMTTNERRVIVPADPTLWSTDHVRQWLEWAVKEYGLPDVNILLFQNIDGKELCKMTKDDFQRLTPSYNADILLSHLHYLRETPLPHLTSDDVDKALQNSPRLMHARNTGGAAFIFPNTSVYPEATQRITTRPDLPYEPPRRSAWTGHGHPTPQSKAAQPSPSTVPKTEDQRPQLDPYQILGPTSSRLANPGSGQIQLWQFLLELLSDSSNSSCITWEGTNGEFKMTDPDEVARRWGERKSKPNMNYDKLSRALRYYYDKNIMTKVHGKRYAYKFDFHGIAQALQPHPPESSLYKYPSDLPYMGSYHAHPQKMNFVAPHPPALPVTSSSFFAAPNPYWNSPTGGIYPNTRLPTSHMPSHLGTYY
# Outline: as §1
# ELF1 = ELF1 (Homo sapiens, UniProt P32519 1-619); conditions: protein: recombinant; tags: N-terminal GST; dsDNA, one strand shown
# Outline: as §1
# EHF = target: T5, EHF (Homo sapiens, UniProt Q9NZC4 1-300); conditions: protein: recombinant; tags: N-terminal GST; dsDNA, one strand shown
# T5 sequence: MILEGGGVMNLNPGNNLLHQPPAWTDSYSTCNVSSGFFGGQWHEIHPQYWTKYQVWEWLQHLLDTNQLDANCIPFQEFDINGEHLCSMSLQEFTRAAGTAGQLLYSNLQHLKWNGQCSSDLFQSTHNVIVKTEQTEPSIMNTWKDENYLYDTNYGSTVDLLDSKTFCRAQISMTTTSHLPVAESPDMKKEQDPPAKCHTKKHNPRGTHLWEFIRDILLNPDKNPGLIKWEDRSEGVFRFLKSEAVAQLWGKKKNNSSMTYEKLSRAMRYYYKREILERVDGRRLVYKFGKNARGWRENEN
# Outline: as §1
# SPI1 = SPI1 (Homo sapiens, UniProt P17947 1-270); conditions: protein: recombinant; tags: N-terminal GST; dsDNA, one strand shown
# Outline: as §1
# SPIB = SPIB (Homo sapiens, UniProt Q01892 1-262); conditions: protein: recombinant; tags: N-terminal GST; dsDNA, one strand shown
# Outline: as §1
# ELK3 = target: T6, ELK3 (Homo sapiens, UniProt P41970 1-407); conditions: protein: recombinant; tags: N-terminal GST; dsDNA, one strand shown
# T6 sequence: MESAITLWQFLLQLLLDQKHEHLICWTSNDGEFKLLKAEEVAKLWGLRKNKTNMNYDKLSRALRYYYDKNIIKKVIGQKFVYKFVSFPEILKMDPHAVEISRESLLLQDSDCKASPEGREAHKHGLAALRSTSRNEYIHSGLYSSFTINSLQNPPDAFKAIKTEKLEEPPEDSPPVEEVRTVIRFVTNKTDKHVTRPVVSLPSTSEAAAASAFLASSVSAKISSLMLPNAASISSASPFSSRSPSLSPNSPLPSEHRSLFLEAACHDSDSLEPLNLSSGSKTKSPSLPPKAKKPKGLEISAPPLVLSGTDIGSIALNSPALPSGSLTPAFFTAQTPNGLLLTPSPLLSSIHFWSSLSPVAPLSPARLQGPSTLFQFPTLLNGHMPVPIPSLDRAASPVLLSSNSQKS
# Outline: as §1
# FEV = target: T7, FEV (Homo sapiens, UniProt Q99581 1-238); conditions: protein: recombinant; tags: N-terminal GST; dsDNA, one strand shown
# T7 sequence: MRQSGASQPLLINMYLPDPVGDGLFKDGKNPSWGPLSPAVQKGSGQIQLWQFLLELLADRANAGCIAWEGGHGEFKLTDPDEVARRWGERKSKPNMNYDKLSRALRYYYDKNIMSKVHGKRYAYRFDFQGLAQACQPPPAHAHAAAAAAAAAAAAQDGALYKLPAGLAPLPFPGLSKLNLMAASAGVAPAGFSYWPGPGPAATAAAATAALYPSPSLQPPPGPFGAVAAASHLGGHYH
# Outline: as §1
# ETV5 = ETV5 (Homo sapiens, UniProt P41161 1-510); conditions: protein: recombinant; tags: N-terminal GST; dsDNA, one strand shown
# Outline: as §1
# HSF1 = HSF1 (Homo sapiens, UniProt Q00613 1-529); conditions: protein: recombinant; tags: N-terminal GST; chain copies: 3; dsDNA, one strand shown
# Outline: as §1
# SPIC = target: T8, SPIC (Homo sapiens, UniProt Q8N5J4 1-248); conditions: protein: recombinant; tags: N-terminal GST; dsDNA, one strand shown
# T8 sequence: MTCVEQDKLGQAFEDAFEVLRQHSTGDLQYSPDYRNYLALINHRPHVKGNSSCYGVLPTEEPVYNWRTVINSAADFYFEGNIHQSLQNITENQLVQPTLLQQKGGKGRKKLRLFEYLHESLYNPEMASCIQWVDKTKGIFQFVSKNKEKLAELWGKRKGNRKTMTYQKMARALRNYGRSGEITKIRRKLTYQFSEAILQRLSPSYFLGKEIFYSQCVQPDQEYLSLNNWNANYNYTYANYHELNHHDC
# Outline: as §1
# ELF4 = ELF4 (Homo sapiens, UniProt Q99607 1-663); conditions: protein: recombinant; tags: N-terminal GST; dsDNA, one strand shown
# Outline: as §1
# ELK4 = target: T9, ELK4 (Homo sapiens, UniProt P28324-2 1-405); conditions: protein: recombinant; tags: N-terminal GST; dsDNA, one strand shown
# T9 sequence: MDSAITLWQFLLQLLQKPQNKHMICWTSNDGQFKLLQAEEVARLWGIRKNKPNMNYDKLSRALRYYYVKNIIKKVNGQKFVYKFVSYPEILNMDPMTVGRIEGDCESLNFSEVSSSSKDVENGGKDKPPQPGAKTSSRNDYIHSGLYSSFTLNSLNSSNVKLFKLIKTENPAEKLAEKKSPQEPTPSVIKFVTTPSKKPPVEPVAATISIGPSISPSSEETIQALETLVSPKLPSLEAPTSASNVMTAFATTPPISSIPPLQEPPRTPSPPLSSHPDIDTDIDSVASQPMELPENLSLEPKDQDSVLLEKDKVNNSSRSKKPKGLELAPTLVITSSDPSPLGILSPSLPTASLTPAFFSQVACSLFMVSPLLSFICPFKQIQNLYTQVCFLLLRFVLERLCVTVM
# Outline: as §1
# ETV2 = target: T10, ETV2 (Homo sapiens, UniProt O00321 1-342); conditions: protein: recombinant; tags: N-terminal GST; dsDNA, one strand shown
# T10 sequence: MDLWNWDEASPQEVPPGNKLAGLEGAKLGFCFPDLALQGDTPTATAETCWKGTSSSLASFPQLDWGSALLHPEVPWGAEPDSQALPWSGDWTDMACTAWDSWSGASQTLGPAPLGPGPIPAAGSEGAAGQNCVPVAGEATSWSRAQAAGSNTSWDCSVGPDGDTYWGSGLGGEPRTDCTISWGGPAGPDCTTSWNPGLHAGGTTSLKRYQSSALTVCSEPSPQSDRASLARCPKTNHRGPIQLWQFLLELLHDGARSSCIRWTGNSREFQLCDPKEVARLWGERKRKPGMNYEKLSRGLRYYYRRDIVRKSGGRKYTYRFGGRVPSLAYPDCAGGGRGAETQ
# Outline: as §1
# ELF3 = target: T11, ELF3 (Homo sapiens, UniProt P78545 1-371); conditions: protein: recombinant; tags: N-terminal GST; dsDNA, one strand shown
# T11 sequence: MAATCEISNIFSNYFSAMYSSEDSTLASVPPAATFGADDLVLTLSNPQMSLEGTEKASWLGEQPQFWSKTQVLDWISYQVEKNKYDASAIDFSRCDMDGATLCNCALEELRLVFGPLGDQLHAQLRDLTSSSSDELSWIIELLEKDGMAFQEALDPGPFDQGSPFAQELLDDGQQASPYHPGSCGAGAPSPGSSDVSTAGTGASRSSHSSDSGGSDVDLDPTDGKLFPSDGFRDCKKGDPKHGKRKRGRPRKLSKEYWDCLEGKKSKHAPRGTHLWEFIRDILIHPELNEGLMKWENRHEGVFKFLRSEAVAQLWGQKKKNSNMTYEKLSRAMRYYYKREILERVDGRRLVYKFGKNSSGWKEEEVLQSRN
# Outline: as §1
# CRX = CRX (Homo sapiens, UniProt O43186 1-299); conditions: protein: recombinant; tags: N-terminal GST; dsDNA, one strand shown
# Outline: as §1
# ETV1 = ETV1 (Homo sapiens, UniProt P50549 1-477); conditions: protein: recombinant; tags: N-terminal GST; dsDNA, one strand shown
# Outline: as §1
# Sequence of HSF1 (Q00613 whole entry): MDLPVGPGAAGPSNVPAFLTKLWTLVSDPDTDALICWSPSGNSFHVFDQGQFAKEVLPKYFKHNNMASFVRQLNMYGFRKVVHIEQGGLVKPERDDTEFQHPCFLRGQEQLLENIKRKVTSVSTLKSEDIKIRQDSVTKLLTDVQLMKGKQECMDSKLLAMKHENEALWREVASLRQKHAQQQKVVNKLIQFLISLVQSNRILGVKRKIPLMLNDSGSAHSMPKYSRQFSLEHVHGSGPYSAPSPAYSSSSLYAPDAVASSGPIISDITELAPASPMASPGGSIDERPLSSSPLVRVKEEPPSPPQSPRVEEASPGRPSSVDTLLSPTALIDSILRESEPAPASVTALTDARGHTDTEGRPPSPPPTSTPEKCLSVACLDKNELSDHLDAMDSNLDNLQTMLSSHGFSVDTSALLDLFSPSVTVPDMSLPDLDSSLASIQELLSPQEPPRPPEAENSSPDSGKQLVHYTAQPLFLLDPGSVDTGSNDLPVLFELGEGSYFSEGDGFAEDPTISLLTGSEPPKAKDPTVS
# Sequence of SPIB (Q01892 whole entry): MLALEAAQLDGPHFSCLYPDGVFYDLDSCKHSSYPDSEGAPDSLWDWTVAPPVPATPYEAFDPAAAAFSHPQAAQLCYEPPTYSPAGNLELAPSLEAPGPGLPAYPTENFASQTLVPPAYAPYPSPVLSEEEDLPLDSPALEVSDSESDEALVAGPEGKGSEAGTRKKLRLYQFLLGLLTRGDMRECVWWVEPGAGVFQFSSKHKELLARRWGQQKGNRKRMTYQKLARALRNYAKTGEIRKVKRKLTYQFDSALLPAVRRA
# Sequence of ETV5 (P41161 whole entry): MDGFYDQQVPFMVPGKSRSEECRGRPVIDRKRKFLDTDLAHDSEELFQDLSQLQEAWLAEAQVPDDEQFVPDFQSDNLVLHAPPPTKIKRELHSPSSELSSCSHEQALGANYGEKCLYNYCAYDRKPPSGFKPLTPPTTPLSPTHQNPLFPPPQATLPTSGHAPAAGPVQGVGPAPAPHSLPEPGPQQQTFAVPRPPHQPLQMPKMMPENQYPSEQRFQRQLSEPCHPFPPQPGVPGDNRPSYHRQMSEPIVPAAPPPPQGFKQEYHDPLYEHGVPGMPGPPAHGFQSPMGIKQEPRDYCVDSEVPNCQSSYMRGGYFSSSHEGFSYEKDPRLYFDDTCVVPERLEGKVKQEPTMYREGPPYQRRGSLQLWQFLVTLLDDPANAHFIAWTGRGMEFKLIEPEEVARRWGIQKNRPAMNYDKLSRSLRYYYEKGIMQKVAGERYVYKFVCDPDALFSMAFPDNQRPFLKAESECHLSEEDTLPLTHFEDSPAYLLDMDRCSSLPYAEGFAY
# Sequence of ELF4 (Q99607 whole entry): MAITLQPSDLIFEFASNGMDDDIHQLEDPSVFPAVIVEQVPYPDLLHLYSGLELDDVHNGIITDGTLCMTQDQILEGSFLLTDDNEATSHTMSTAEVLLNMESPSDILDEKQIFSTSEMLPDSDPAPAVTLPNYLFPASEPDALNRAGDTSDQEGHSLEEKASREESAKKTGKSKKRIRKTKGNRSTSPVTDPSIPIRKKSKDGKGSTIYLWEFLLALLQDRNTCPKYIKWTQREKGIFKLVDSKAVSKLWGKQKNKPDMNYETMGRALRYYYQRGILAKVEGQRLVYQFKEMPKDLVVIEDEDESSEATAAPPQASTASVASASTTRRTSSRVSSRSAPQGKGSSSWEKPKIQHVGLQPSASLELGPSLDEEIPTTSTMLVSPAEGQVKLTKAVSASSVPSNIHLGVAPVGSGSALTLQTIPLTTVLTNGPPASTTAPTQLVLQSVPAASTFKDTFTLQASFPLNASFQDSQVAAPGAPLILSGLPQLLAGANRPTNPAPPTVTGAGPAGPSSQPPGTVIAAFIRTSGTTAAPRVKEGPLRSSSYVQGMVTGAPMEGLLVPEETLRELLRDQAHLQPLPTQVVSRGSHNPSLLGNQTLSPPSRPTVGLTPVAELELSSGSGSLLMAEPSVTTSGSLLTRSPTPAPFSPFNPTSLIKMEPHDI
# Sequence of CRX (O43186 whole entry): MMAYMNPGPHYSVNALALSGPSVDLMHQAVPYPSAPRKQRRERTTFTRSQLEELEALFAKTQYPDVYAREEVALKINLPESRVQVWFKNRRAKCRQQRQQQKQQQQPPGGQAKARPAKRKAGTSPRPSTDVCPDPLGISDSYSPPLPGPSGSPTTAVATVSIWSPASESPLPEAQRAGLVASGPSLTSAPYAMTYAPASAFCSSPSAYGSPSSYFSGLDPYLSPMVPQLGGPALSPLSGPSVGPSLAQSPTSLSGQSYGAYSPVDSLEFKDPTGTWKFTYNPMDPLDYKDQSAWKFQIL
# Sequence of ETV1 (P50549 whole entry): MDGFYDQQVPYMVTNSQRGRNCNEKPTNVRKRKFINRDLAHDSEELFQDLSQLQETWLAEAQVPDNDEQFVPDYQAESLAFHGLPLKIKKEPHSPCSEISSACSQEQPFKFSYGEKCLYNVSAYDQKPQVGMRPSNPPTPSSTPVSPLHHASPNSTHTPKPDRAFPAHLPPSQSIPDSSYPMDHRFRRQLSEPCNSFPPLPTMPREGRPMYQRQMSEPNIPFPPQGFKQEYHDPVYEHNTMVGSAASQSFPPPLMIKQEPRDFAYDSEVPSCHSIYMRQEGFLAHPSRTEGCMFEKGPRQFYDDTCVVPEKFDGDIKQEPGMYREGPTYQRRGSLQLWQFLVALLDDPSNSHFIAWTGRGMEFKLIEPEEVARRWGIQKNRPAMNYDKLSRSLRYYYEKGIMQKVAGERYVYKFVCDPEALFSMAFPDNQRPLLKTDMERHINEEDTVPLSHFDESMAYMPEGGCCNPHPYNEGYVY
# Sequence of ELF1 (P32519 whole entry): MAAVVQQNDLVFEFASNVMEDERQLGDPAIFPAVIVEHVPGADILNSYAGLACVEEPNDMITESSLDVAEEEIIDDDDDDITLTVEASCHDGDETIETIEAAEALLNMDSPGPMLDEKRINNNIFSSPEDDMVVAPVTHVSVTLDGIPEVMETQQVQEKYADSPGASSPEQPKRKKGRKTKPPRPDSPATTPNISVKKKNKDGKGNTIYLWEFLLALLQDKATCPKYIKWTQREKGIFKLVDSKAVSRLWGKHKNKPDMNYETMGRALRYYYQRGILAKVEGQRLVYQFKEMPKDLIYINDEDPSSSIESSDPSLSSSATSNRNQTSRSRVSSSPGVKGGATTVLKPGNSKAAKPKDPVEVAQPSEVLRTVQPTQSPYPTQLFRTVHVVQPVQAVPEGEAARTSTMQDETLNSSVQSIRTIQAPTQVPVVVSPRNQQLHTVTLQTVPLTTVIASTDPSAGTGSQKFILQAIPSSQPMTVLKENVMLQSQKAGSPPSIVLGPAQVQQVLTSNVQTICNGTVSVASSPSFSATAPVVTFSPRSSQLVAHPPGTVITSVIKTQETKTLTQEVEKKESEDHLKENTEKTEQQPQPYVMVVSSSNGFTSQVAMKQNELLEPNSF
sequence,measurement,setting,value
TTATGA,binding signal,FLI1,"1.15 fold enrichment (6-mer frequency, TF over GST control)"
same,binding signal,ELK1,"1.15 fold enrichment (6-mer frequency, TF over GST control)"
same,binding signal,GABPA,"1.22 fold enrichment (6-mer frequency, TF over GST control)"
same,binding signal,ERG,"1.08 fold enrichment (6-mer frequency, TF over GST control)"
same,binding signal,ELF1,"1.19 fold enrichment (6-mer frequency, TF over GST control)"
same,binding signal,EHF,"1.16 fold enrichment (6-mer frequency, TF over GST control)"
same,binding signal,SPI1,"1.15 fold enrichment (6-mer frequency, TF over GST control)"
same,binding signal,SPIB,"1.14 fold enrichment (6-mer frequency, TF over GST control)"
same,binding signal,ELK3,"1.22 fold enrichment (6-mer frequency, TF over GST control)"
same,binding signal,FEV,"1.07 fold enrichment (6-mer frequency, TF over GST control)"
same,binding signal,ETV5,"1.16 fold enrichment (6-mer frequency, TF over GST control)"
same,binding signal,HSF1,"1.45 fold enrichment (6-mer frequency, TF over GST control)"
same,binding signal,SPIC,"1.26 fold enrichment (6-mer frequency, TF over GST control)"
same,binding signal,ELF4,"1.05 fold enrichment (6-mer frequency, TF over GST control)"
same,binding signal,ELK4,"1.07 fold enrichment (6-mer frequency, TF over GST control)"
same,binding signal,ETV2,"1.09 fold enrichment (6-mer frequency, TF over GST control)"
same,binding signal,ELF3,"1.31 fold enrichment (6-mer frequency, TF over GST control)"
same,binding signal,CRX,"1.99 fold enrichment (6-mer frequency, TF over GST control)"
same,binding signal,ETV1,"1.17 fold enrichment (6-mer frequency, TF over GST control)"
